# Laboratory results reported in PubChem BioAssay (NCI).
# Compounds without any hit were thinned out: in the full panel of roughly 83,000, 20% have a hit.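 Each cell line was grown in a 96-well plate and treated with one concentration of compound for 48 hours. Values below 10 were considered active.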 Values without a mark were called inactive. Activity calls are given as the source filed them.
# System: HCT-116 colon
# Assay: NCI-60 one-dose screen, 48 h (100 = growth as untreated, 0 = no growth, -100 = all killed)
# Settings: 10 µM unless noted
row,SMILES,growth
1,CCOC(=O)c1sc(NS(=O)(=O)c2ccccc2)nc1C,57.9%
2,Cc1nc(NC(=S)Nc2ccc(F)cc2)sc1C(=O)NNC(=S)Nc1ccc(F)cc1,44.9%
3,N#Cc1c(N)nc(Nc2nc3ccccc3[nH]2)nc1-c1ccc(Cl)cc1,109%
4,O=C(Nc1ccc(-n2cc(-c3ccncc3)c(-c3ccc(Cl)c(O)c3)n2)cc1)c1cc(C(F)(F)F)cc(C(F)(F)F)c1,33.6%
5,CC(=O)Nc1nc(C)c(C(=O)NN)s1,94.7%
6,CC(=O)Nc1nc(C)c(C(=O)NNS(=O)(=O)c2ccccc2)s1,52.1%
7,O=C(c1ccccc1)c1ccccc1-c1ccccc1,14%
8,COc1ccccc1C(=O)Nc1cccc(-c2cc(=O)c3c(OC)c(OC)c(OC)cc3o2)c1,36.7%
9,COc1cc2ncnc(-n3ncc4cc(NC(=O)Nc5ccc(Cl)c(C)c5)ccc43)c2cc1OC,81.5%
10,COC(=O)/C=C/c1cc(O)c2oc(-c3ccc(O)c(O)c3)c(C(=O)OC)c2c1,24.5%
11,COc1cccc(NC(=O)NCCNc2nccc(-c3c(-c4ccc(F)cc4)nc4sccn34)n2)c1,67.8%
12,CC(=O)NNC(=O)c1sc(NC(C)=O)nc1C,90.5%
13,Nc1nc(-c2cccc(Br)c2)cc(-c2cc3ccccc3oc2=O)n1,85.5%
14,COC(=O)C(Cc1cnc[nH]1)N1CC(=O)N2[C@@H](c3ccccc3)SC[C@H]2C1=O (some centres not stated),103%
15,NCCCOc1cc(Cl)ccc1NC(=O)c1cc2ccccc2cc1OCCCN,-97.3% (active)
16,COc1ccc2c(c1)cn1c3ccc(O)cc3[nH]c(=O)c21,-85.4% (active)
17,[N-]=[N+]=Nc1ncc(-c2ccc(C(F)(F)F)cc2)c(NC2CCCCCC2)n1,16% [100 µM]
18,CC(=O)N1CCN(CCNC(=O)n2cc(-c3ccncc3)c(-c3cc(O)cc(Cl)c3)n2)CC1,43.6%

row,SMILES,growth
1,Nc1nc2c(c3cnccc13)C(c1cccc(Br)c1)Cc1cnccc1-2 (configuration not stated),3.93% (active)
2,CC(=O)N1CCN(CCNC(=O)n2cc(-c3ccncc3)c(-c3ccc(O)c(Cl)c3)n2)CC1,111%
3,O=S(=O)(O)CCI,98.3%
4,c1cc[c]([Bi]([c]2ccccc2)[c]2ccccc2)cc1,104%
5,COC(=O)[C@@H]1[C@H](O)[C@H](C)[C@H](O)[C@H](C)/C=C\C=C(C)C(=O)Nc2c(C)c(OC(C)=O)c3c(c2O)C(=O)C(C)=C2OCOC(=C23)C(C)=C[C@@](C)(O)[C@H](O)[C@@H](C)[C@H]1OC(C)=O,55.8%
6,O=c1[nH]c2cc(O)ccc2n2cc3c(F)cccc3c12,19.9%
7,OC(c1ccccc1)(c1ccccc1)C(F)(F)F,107%
8,CC(C)CCCCCOC(=O)c1ccccc1SSc1ccccc1C(=O)OCCCCCC(C)C,98.5%
9,CCN(CC)c1ccc2nc3ccc(N=Nc4ccc(O)cc4)cc3[n+](-c3ccccc3)c2c1,8.46% (active)
10,O=C(Nc1ccc(-n2cc(-c3ccncc3)c(-c3ccc(Cl)c(O)c3)n2)cc1)c1ccc(Cl)c(Cl)c1,16.8%
11,Cc1nc(NC(=O)NC2CCCCC2)sc1C(=O)NN,83.8%
12,CCS(=O)(=O)N[C@@H]1O[C@H](COC(C)=O)C(OC(C)=O)[C@H](OC(C)=O)C1OC(C)=O (some centres not stated),95.3%
13,COc1ccc2cn3c4ccc(O)cc4[nH]c(=O)c3c2c1,10.6%
14,COc1ccc(C2CC(=O)c3c(O)cc(OC4OC(COC5OC(C)C(O)C(O)C5O)C(O)C(O)C4O)cc3O2)cc1O (configuration not stated),43.6%
15,CCC(C)C1NC(=O)C(CC(C)C)NC(=O)C(C)NC(=O)C(C(C)C)NC(=O)C(CCCCN)NC(=O)C(CC(C)C)NC(=O)C(C(C)C)NC(=O)[C@H](C)NC(=O)C(C(C)CC)NC(=O)C(CCCN=C(N)N)NC(=O)C(CCCCN)NC(=O)C(CCCN=C(N)N)NC(=O)C(CCCCN)NC(=O)C([C@H](C)CC)NC(=O)C(CCCCN)NC1=O (some centres not stated),3.67% (active)
16,COc1ccc2cc(C(C)C(=O)Nc3ccc(S(=O)(=O)Nc4cc(C)on4)cc3)ccc2c1 (configuration not stated),96.5%
17,CC(C)(C)c1ccc(OCCOC(=O)CBr)cc1,83.7%

# System: HCC-2998 colon
# Assay: as above
# Settings: 10 µM unless noted
row,SMILES,growth
1,Cc1nc(NC(=S)Nc2ccc(F)cc2)sc1C(=O)NNC(=S)Nc1ccc(F)cc1,68.4%
2,O=C(Nc1ccc(-n2cc(-c3ccncc3)c(-c3ccc(Cl)c(O)c3)n2)cc1)c1cc(C(F)(F)F)cc(C(F)(F)F)c1,74.2%
3,Cc1[nH]n(C(=S)Nc2nc3cc(Cl)c(F)cc3s2)c(=O)c1N=Nc1ccc(F)c(Cl)c1,114%
4,O=C(c1ccccc1)c1ccccc1-c1ccccc1,47.1%
5,COc1ccccc1C(=O)Nc1cccc(-c2cc(=O)c3c(OC)c(OC)c(OC)cc3o2)c1,67.8%
6,COc1cc2ncnc(-n3ncc4cc(NC(=O)Nc5ccc(Cl)c(C)c5)ccc43)c2cc1OC,100%
7,COC(=O)/C=C/c1cc(O)c2oc(-c3ccc(O)c(O)c3)c(C(=O)OC)c2c1,47.2%
8,O=C(N/N=C\c1ccc(-c2ccc(Br)cc2)o1)c1cc2oc(-c3cccc(C(F)(F)F)c3)cc2[nH]1,85.5%
9,COc1cccc(NC(=O)NCCNc2nccc(-c3c(-c4ccc(F)cc4)nc4sccn34)n2)c1,105%
10,CC(=O)NNC(=O)c1sc(NC(C)=O)nc1C,73.8%
11,COC(=O)C(Cc1cnc[nH]1)N1CC(=O)N2[C@@H](c3ccccc3)SC[C@H]2C1=O (some centres not stated),99.6%
12,COc1ccc2c(c1)cn1c3ccc(O)cc3[nH]c(=O)c21,11.8%
13,[N-]=[N+]=Nc1ncc(-c2ccc(C(F)(F)F)cc2)c(NC2CCCCCC2)n1,39.7% [100 µM]
14,CC(=O)N1CCN(CCNC(=O)n2cc(-c3ccncc3)c(-c3ccc(O)c(Cl)c3)n2)CC1,118%
15,O=S(=O)(O)CCI,110%
16,c1cc[c]([Bi]([c]2ccccc2)[c]2ccccc2)cc1,96.5%
17,O=C1OC(c2ccc(-c3ccccc3)cc2)=C/C1=C/c1c2ccccc2cc2ccccc12,98.7%
18,CC(C)CCCCCOC(=O)c1ccccc1SSc1ccccc1C(=O)OCCCCCC(C)C,110%
19,CCN(CC)c1ccc2nc3ccc(N=Nc4ccc(O)cc4)cc3[n+](-c3ccccc3)c2c1,62.8%
20,O=C(Nc1ccc(-n2cc(-c3ccncc3)c(-c3ccc(Cl)c(O)c3)n2)cc1)c1ccc(Cl)c(Cl)c1,10.1%
21,O=[N+]([O-])c1ccc(-c2ncc(-c3ccc(O)cc3O)[nH]2)cc1,123%
22,Cc1nc(NC(=O)NC2CCCCC2)sc1C(=O)NN,162%
23,COc1ccc2cn3c4ccc(O)cc4[nH]c(=O)c3c2c1,19.3%
24,COc1ccc(C2CC(=O)c3c(O)cc(OC4OC(COC5OC(C)C(O)C(O)C5O)C(O)C(O)C4O)cc3O2)cc1O (configuration not stated),129%
25,CCCCn1c(Cc2ccc(OC)cc2)nc2cc(OC)c(OC)cc2c1=O,98.1%
26,CCC(C)C1NC(=O)C(CC(C)C)NC(=O)C(C)NC(=O)C(C(C)C)NC(=O)C(CCCCN)NC(=O)C(CC(C)C)NC(=O)C(C(C)C)NC(=O)[C@H](C)NC(=O)C(C(C)CC)NC(=O)C(CCCN=C(N)N)NC(=O)C(CCCCN)NC(=O)C(CCCN=C(N)N)NC(=O)C(CCCCN)NC(=O)C([C@H](C)CC)NC(=O)C(CCCCN)NC1=O (some centres not stated),16.7%
27,CC(C)(C)c1ccc(OCCOC(=O)CBr)cc1,104%
